The supplement of paper PMC10849652
Targets with a hit are over-represented here; the source holds about 7,900 in all. About 0.6% of all pairs of compound and target were hits. A number with no mark means an inactive call.

Assays:
Assay in all cases: log2 fold change, soluble protein after heating vs DMSO (PISA); higher = thermal stabilisation; K562 cells, 10 uM, 30 min; active = over 0.2 and 3.5 SD of the protein, either way, in both replicates (recomputed)
[1] = compound: CC[C@@H]1C(=O)N(C)c2cnc(Nc3ccc(C(=O)NC4CCN(C)CC4)cc3OC)nc2N1C1CCCC1
Outline: (§1)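 K562 cells at 2×10^6 cells/mL were exposed to 10 μM compound for 30 min, then aliquots were heated for 3 min across 48°C-58°C, pooled, and extracted in PBS containing 0.5% NP-40 at 4°C. The supernatant after 21,000xg for 90 min was taken as soluble protein and measured by TMTpro 16plex LC-MS/MS with channel sums equalised. Thermal stability is reported relative to control samples, with values from duplicates. Fold changes are given on a log2 scale.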

volasertib = compound: CC[C@@H]1C(=O)N(C)c2cnc(Nc3ccc(C(=O)N[C@H]4CC[C@H](N5CCN(CC6CC6)CC5)CC4)cc3OC)nc2N1C(C)C [volasertib]
Outline: as §1

[2] = compound: CC[C@H](C)N1C=C(C2=C(C=C(C=C21)C3=CN=C(C=C3)N4CCNCC4)C(=O)NCC5=C(C=C(NC5=O)C)C)C
Outline: as §1

epoxomicin = compound: CC[C@H](C)[C@@H](C(=O)N[C@@H]([C@@H](C)O)C(=O)N[C@@H](CC(C)C)C(=O)[C@]1(CO1)C)NC(=O)[C@H]([C@@H](C)CC)N(C)C(=O)C [epoxomicin]
Outline: as §1

[3] = compound: CCn1c(C(=O)N(C2CC2)C2CC2)cc2c3c(ncn3C)c(Nc3cc(C)n(C)n3)nc21
Outline: as §1

[4] = compound: CCn1cc(-c2ccnc3[nH]c(-c4cccc(CN(C)C)c4)cc23)c(-c2ccc(NC(=O)N(C)C)cc2)n1
Outline: as §1

[5] = compound: CN(C)CC(=O)Nc1ccc2[nH]c(=O)c3ccccc3c2c1
Outline: as §1

rosiglitazone = compound: CN(CCOC1=CC=C(C=C1)C[C@H]2C(=O)NC(=O)S2)C3=CC=CC=N3 (racemic) [rosiglitazone]
Outline: as §1

[6] = compound: CN1C2=C(C3=C1C(=O)N(N=C3)CC4=CC(=CC=C4)N)SC(=C2)S(=O)C
Outline: as §1

[7] = compound: CN1CCC(CNc2ccc3ncc(-c4cccc(OC(F)(F)F)c4)n3n2)CC1
Outline: as §1

Chain of UniProt Q8TCG2 (Q8TCG2 whole entry, looked up): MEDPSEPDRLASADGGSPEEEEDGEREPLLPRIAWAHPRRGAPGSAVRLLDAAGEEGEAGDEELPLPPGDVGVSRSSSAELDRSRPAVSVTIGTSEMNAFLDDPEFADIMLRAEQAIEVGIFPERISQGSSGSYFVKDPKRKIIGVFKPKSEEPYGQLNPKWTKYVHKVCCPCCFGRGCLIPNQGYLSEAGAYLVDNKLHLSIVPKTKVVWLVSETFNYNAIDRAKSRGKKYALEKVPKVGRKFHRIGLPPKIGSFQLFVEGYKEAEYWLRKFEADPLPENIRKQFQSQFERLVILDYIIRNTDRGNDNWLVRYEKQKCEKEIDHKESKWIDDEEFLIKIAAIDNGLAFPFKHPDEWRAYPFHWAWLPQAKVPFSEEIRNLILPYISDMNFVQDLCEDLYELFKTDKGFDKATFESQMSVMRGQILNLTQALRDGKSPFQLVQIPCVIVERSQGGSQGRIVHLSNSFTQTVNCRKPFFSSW
Chain of UniProt O43924 (O43924 whole entry, looked up): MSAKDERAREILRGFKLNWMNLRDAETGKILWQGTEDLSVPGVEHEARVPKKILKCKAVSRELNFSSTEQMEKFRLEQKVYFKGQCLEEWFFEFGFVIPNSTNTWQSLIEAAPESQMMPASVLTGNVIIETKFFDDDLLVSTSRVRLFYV
Chain of UniProt Q2TAL8 (Q2TAL8 whole entry, looked up): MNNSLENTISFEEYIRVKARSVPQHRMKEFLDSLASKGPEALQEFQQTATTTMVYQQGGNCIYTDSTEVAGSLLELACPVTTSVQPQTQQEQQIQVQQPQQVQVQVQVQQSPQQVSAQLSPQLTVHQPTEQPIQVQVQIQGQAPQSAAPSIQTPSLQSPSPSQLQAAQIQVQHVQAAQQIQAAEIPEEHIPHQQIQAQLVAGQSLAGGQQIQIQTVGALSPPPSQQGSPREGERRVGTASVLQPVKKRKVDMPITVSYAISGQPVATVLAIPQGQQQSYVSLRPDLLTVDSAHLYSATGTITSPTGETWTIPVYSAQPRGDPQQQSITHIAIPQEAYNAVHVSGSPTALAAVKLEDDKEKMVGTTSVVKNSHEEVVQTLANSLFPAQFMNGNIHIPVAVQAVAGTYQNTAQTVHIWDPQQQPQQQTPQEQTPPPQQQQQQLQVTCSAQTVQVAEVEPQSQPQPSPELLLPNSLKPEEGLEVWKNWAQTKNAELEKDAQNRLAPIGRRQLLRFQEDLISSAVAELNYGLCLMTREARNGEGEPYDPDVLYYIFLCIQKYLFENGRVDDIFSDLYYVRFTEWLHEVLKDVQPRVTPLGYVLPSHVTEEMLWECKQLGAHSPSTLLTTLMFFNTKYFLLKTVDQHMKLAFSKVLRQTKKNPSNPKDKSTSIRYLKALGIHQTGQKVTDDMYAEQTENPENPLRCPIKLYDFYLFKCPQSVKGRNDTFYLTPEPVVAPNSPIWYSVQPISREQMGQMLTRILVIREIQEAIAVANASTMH
Chain of UniProt Q504Q3 (Q504Q3 whole entry, looked up): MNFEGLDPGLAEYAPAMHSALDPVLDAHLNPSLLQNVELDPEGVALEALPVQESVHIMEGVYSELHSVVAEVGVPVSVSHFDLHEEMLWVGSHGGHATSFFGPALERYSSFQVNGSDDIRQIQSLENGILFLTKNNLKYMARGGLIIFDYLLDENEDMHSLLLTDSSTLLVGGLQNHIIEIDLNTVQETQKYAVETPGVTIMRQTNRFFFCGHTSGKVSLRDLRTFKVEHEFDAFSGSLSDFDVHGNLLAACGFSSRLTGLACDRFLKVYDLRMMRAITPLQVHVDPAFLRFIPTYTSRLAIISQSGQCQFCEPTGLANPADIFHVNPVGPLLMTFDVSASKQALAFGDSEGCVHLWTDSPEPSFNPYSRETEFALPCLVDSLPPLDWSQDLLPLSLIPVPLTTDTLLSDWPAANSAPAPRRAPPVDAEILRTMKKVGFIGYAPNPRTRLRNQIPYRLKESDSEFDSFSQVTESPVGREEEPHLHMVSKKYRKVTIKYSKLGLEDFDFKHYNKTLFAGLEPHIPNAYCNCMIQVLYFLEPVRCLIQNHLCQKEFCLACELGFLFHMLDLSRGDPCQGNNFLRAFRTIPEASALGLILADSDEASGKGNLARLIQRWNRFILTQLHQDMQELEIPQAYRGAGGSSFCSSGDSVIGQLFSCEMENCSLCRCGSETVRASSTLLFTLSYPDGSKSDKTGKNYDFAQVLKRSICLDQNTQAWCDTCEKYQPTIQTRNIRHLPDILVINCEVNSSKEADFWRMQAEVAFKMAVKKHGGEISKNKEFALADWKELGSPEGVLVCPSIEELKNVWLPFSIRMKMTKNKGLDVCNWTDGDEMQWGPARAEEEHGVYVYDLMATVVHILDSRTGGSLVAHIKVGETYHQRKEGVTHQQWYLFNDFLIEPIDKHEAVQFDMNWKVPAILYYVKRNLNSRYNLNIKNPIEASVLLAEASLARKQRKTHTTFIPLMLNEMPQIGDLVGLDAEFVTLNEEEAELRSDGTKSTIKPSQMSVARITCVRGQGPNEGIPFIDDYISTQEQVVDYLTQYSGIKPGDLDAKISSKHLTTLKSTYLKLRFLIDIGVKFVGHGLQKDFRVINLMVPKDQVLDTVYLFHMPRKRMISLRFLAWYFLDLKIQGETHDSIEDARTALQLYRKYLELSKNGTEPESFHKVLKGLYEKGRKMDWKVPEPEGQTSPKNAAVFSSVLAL
Chain of UniProt Q10713 (Q10713 whole entry, looked up): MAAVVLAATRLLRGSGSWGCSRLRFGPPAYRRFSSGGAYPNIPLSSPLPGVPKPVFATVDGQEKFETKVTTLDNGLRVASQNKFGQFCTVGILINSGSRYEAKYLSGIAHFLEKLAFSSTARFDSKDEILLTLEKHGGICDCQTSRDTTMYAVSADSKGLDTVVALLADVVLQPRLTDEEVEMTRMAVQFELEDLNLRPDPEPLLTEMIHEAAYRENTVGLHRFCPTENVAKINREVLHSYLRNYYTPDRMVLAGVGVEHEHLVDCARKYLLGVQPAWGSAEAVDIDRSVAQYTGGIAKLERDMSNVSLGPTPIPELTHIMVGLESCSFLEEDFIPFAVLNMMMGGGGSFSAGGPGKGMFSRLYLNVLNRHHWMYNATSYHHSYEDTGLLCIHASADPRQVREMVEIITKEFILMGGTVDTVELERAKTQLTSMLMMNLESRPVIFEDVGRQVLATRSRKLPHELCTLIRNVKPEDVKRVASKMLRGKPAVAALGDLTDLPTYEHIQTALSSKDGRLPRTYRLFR
Chain of UniProt Q15126 (Q15126 whole entry, looked up): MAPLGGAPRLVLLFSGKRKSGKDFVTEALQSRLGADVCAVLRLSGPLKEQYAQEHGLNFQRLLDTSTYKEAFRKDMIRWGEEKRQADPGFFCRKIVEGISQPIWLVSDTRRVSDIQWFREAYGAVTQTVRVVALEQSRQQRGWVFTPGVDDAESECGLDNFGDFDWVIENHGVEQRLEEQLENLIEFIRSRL
Chain of UniProt Q9UHX1 (Q9UHX1 whole entry, looked up): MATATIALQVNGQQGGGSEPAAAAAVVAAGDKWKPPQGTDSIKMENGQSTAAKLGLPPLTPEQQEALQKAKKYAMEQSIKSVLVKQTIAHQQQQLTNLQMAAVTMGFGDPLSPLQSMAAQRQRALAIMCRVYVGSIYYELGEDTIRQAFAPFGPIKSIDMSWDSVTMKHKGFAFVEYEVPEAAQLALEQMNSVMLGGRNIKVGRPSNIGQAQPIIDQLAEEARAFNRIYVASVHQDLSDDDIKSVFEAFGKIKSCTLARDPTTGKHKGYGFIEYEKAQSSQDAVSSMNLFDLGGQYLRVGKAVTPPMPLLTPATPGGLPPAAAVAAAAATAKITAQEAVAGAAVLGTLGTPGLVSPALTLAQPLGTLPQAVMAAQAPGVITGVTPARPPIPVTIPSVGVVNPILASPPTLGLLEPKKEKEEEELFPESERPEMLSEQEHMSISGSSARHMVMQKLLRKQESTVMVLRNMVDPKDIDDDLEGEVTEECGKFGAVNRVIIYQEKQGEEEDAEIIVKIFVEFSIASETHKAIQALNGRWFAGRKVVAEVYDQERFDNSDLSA
Chain of UniProt P05423 (P05423 whole entry, looked up): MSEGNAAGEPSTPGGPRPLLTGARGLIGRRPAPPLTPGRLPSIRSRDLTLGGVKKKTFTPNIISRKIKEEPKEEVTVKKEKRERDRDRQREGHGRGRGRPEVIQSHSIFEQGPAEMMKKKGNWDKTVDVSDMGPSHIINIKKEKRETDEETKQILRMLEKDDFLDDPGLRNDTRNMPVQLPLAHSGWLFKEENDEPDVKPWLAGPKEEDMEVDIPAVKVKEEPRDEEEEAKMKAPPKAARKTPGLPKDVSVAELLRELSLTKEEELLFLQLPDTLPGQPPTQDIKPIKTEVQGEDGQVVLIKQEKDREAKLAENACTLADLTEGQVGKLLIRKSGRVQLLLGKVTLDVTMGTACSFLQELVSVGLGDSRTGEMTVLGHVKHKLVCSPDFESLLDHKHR
Chain of UniProt Q9UBV8 (Q9UBV8 whole entry, looked up): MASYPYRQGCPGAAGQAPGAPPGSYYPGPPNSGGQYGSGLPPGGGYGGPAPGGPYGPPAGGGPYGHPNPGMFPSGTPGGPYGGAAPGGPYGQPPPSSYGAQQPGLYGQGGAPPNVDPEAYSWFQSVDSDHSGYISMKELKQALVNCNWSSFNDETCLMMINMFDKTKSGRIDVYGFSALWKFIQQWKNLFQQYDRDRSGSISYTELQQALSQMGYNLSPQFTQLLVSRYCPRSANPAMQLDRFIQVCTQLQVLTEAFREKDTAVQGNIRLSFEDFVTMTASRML
Chain of UniProt P07205 (P07205 whole entry, looked up): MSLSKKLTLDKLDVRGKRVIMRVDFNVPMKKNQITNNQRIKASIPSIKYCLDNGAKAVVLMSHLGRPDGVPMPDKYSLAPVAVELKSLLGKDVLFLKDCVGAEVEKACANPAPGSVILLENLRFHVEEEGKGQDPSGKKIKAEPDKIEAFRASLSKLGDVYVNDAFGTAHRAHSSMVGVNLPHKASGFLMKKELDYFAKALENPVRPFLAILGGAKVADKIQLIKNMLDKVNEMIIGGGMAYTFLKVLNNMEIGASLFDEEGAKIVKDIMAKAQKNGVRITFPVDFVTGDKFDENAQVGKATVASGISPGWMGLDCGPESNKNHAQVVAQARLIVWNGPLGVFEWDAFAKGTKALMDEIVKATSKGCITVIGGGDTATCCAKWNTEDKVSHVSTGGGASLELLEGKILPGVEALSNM

Target | log2 fold change [1] | log2 fold change (volasertib) | log2 fold change [2] | log2 fold change (epoxomicin) | log2 fold change [3] | log2 fold change [4] | log2 fold change [5] | log2 fold change (rosiglitazone) | log2 fold change [6] | log2 fold change [7]
PTPA (UniProt Q15257) | -0.007 | 0.004 | -0.012 | 0.051 | -0.017 | -0.06 | -0.002 | 0.008 | -0.072 | -0.009
PKM isoform 2 (UniProt P14618) | 0 | 0.091 | 0.018 | 0.29 | – | -0.006 | 0.053 | -0.1 | -0.184 | -0.046
PMPCA (UniProt Q10713) | 0.018 | 0.158 | 0.021 | 0.029 | 0.016 | -0.095 | 0.013 | 0.024 | -0.124 | 0.138
QRICH1 (UniProt Q2TAL8) | -0.464 (active) | -0.39 | 0.07 | 0.027 | -0.163 | – | 0.258 | -0.017 | 0 | –
PXK (UniProt Q7Z7A4) | -0.136 | -0.077 | 0.04 | 0.029 | 0.004 | -0.012 | 0.027 | 0.046 | -0.028 | -0.208
PTRHD1 (UniProt Q6GMV3) | 0.106 | 0.037 | -0.028 | 0.415 (active) | 0.064 | 0.086 | -0.056 | 0.048 | 0.019 | 0.078
POLR3B (UniProt Q9NW08) | 0.029 | -0.44 | 0.134 | 0.07 | -0.069 | -0.028 | 0.075 | 0.035 | 0.105 | -0.058
POLR2C (UniProt P19387) | 0.059 | -0.187 | 0.017 | 0.075 | -0.035 | – | 0.006 | 0.042 | -0.04 | –
PRKACB isoform 2 (UniProt P22694) | -0.025 | -0.031 | 0.004 | -0.033 | 0.008 | -0.009 | -0.048 | 0.025 | -0.042 | -0.022
PSD3 (UniProt Q9NYI0) | -0.019 | -0.108 | 0.061 | – | – | – | 0.004 | – | – | –
PEF1 (UniProt Q9UBV8) | -0.144 | -0.329 (active) | 0.035 | 0.101 | 0.045 | 0.002 | -0.061 | -0.022 | -0.005 | 0.048
PGK2 (UniProt P07205) | 0.054 | 0.123 | -0.028 | -0.037 | – | 0.123 | -0.112 | 0.023 | -0.059 | 0.06
PRKAR2B (UniProt P31323) | -0.037 | 0.053 | 0.056 | 0.025 | -0.023 | -0.023 | -0.008 | 0.051 | 0.005 | -0.495 (active)
PATL1 (UniProt Q86TB9) | 0.109 | 0.013 | – | -0.041 | -0.022 | 0.051 | 0.007 | 0.078 | 0.104 | -0.445 (active)
PDE6D (UniProt O43924) | – | – | -0.179 | 0.105 | 0.26 | -0.29 | 0.05 | -0.054 | -0.096 | 0.061
PAN2 (UniProt Q504Q3) | 0.101 | – | 0.167 | – | – | – | 0.006 | 0.181 | 0.143 | –
PMVK (UniProt Q15126) | – | – | 0.069 | 0.003 | 0.028 | 0.142 | 0.018 | 0.067 | 0.036 | 0.057

Target | log2 fold change [1] | log2 fold change (volasertib) | log2 fold change [2] | log2 fold change (epoxomicin) | log2 fold change [3] | log2 fold change [4] | log2 fold change [5] | log2 fold change (rosiglitazone) | log2 fold change [6] | log2 fold change [7]
PUF60 isoform 2 (UniProt Q9UHX1) | – | -0.372 | – | – | – | – | 0.067 | -0.011 | -0.259 | –
PKN2 (UniProt Q16513) | – | -0.135 | 0.159 | -0.027 | -0.197 | -0.046 | 0.009 | 0.026 | 0.027 | -0.288 (active)
PHRF1 (UniProt Q9P1Y6) | – | 0.373 | – | – | 0.035 | – | – | – | – | –
PI4K2B (UniProt Q8TCG2) | -0.147 | – | -0.039 | – | -0.057 | 0.045 | -0.024 | 0.004 | 0.079 | -0.1
PRKX (UniProt P51817) | – | – | – | – | -0.019 | – | – | 0.191 | – | –
PEX5 isoform 4 (UniProt P50542) | – | – | – | 0.2 | 0.096 | – | -0.017 | – | 0.366 | –
PSMA3 (UniProt H0YJ03) | 0.115 | 0.076 | – | – | – | – | -0.04 | – | 0.027 | –
PIM1 isoform 2 (UniProt P11309) | – | – | – | – | – | -0.068 | – | – | – | 2.26 (active)
PPP1R12B isoform 6 (UniProt O60237) | – | – | 0.088 | – | -0.11 | – | – | 0.006 | – | –
PMS2CL (UniProt Q68D20) | – | – | -0.126 | 0.126 | – | – | – | – | – | –
PPP2R5C isoform 2 (UniProt Q13362) | -0.209 | – | – | – | -0.099 | – | – | 0.009 | – | –
PSMC3 (UniProt E9PLG2) | – | – | – | -0.273 | – | – | -0.238 | 0.043 | 0.046 | –
POLR3D (UniProt P05423) | – | -0.394 (active) | 0.107 | -0.066 | -0.06 | 0.032 | 0.018 | -0.005 | 0.61 | -0.035
PRKD2 (UniProt M0R346) | – | – | – | -0.072 | – | -0.025 | – | -0.026 | – | -0.14
PDE4A (UniProt P27815) | – | -0.331 | – | -0.124 | 0.099 | – | 0.082 | 0.078 | – | –
PDE4DIP (UniProt E9PS60) | 0.047 | – | – | – | -0.072 | – | 0.095 | – | – | –
PLCL1 (UniProt Q15111) | -0.018 | – | 0.232 | -0.034 | -0.206 | 0.311 | 0.035 | -0.128 | – | -0.094
